In the supplement of paper PMC10849652:
Targets with a hit are over-represented here; the source holds about 8,800 in all. About 0.5% of all pairs of compound and target were hits.

Columns and labels:
Assay in all cases: log2 fold change, soluble protein after heating vs DMSO (PISA); higher = thermal stabilisation; K562 lysate, 10 uM; active = over 0.2 and 3.5 SD of the protein, either way, in both replicates (recomputed)
alvocidib = compound: CN1CC[C@H](c2c(O)cc(O)c3c(=O)cc(-c4ccccc4Cl)oc23)[C@H](O)C1 [alvocidib]
Outline: (§1)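 Following dounce homogenisation of K562 pellets in PBS pH 7.4 with 1 mM MgCl2, crude extract at 1 mg/mL protein was incubated for 30 min with 10 μM compound. Aliquots were then heated for 3 min over 48°C-58°C and pooled, NP-40 was added to 0.5% at 4°C, and soluble protein was recovered as the supernatant at 21,000xg for 90 min. Channel-sum-equalised TMTpro 16plex LC-MS/MS quantified this protein. Each value, from duplicates, is a log-two fold change in thermal stability relative to solvent controls.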

Tubastatin A = compound: CN1CCc2c(c3ccccc3n2Cc2ccc(C(=O)NO)cc2)C1 [Tubastatin A]
Outline: as §1

[1] = compound: CNC(=O)C1=CC=CC=C1NC2=NC(=NC=C2Cl)NC3=C(C=C(C=C3)N4CCOCC4)OC
Outline: as §1

defactinib = compound: CNC(=O)c1ccc(Nc2ncc(C(F)(F)F)c(NCc3nccnc3N(C)S(C)(=O)=O)n2)cc1 [defactinib]
Outline: as §1

[2] = compound: CNc1nc(-c2ccc3c(N)n[nH]c3c2)cc(N2C[C@@H](C(=O)NC3CCCCC3)CC[C@H]2C)n1
Outline: as §1

encorafenib = compound: COC(=O)N[C@@H](C)CNc1nccc(-c2cn(C(C)C)nc2-c2cc(Cl)cc(NS(C)(=O)=O)c2F)n1 [encorafenib]
Outline: as §1

[3] = compound: COC(=O)[C@H](CCSC)NC(=O)C1=C(C=C(C=C1)NC[C@H](CS)N)C2=CC=CC=C2
Outline: as §1

alisertib = compound: COc1cc(Nc2ncc3c(n2)-c2ccc(Cl)cc2C(c2c(F)cccc2OC)=NC3)ccc1C(=O)O [alisertib]
Outline: as §1

[4] = compound: COc1cc2nc(-c3cc(F)ccc3O)nc(N[C@@H]3CNC[C@H]3C(C)(C)O)c2cc1OC
Outline: as §1

gefitinib = compound: COc1cc2ncnc(Nc3ccc(F)c(Cl)c3)c2cc1OCCCN1CCOCC1 [gefitinib]
Outline: as §1

Measured: log2 fold change

XPO5 (UniProt Q9HAV4)
inactive: alvocidib 0.025 | Tubastatin A -0.184 | [1] -0.014 | defactinib -0.002 | [2] -0.019 | encorafenib 0.021 | [3] 0.012 | alisertib -0.004 | [4] 0 | gefitinib 0.013

WDR6 (UniProt Q9NNW5)
inactive: alvocidib -0.009 | Tubastatin A -0.077 | [1] -0.004 | defactinib 0.003 | [2] -0.011 | encorafenib 0.015 | [3] 0.031 | alisertib 0.005 | [4] 0.016 | gefitinib -0.013

ZHX1 (UniProt Q9UKY1)
inactive: alvocidib -0.231 | Tubastatin A -0.194 | [1] 0 | defactinib 0.034 | [2] 0.251 | encorafenib 0.041 | [3] 0.044 | alisertib 0.013 | [4] 0.042 | gefitinib 0.012

UNC13D (UniProt Q70J99)
inactive: alvocidib 0.015 | Tubastatin A -0.117 | [1] 0.014 | defactinib 0.026 | [2] -0.035 | encorafenib 0.059 | [3] 0.054 | alisertib -0.005 | [4] 0.001 | gefitinib -0.034

UQCC2 (UniProt Q9BRT2)
UniProt Q9BRT2, sequence (Q9BRT2 whole entry, looked up): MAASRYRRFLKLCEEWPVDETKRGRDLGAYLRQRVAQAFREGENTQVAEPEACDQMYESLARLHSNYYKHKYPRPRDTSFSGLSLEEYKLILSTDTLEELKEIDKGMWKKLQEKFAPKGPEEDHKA
inactive: alvocidib 0.079 | Tubastatin A 0.05 | [1] -0.027 | defactinib 0 | [2] 0.006 | encorafenib 0.021 | [3] -0.025 | alisertib 0.029 | [4] 0.017 | gefitinib -0.059

YTHDF3 (UniProt Q7Z739)
UniProt Q7Z739, sequence (Q7Z739 whole entry, looked up): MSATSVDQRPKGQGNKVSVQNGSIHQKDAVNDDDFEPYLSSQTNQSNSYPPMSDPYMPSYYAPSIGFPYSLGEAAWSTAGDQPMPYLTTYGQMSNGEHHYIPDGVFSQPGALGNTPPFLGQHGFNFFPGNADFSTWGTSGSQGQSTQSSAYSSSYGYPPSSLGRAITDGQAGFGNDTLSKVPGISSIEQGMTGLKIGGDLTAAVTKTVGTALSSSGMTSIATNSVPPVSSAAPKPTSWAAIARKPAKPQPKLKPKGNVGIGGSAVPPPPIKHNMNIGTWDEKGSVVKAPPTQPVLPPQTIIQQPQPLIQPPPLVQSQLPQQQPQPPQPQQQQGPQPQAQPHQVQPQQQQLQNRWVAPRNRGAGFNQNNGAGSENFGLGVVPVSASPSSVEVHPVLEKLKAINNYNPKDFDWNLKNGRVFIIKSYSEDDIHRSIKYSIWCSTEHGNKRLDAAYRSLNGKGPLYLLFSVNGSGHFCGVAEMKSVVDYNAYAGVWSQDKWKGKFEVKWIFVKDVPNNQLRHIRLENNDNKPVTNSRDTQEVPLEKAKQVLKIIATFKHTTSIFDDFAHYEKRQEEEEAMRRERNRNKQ
inactive: alvocidib 0.03 | Tubastatin A -0.108 | [1] -0.071 | defactinib -0.05 | [2] -0.112 | encorafenib 0.097 | [3] 0.024 | alisertib 0.043 | [4] 0.009 | gefitinib 0.013

USP8 (UniProt P40818)
inactive: alvocidib 0.023 | Tubastatin A -0.018 | [1] 0.014 | defactinib 0.02 | [2] 0.005 | encorafenib 0.004 | [3] 0.102 | alisertib -0.011 | [4] 0.002 | gefitinib 0.015

YES1 (UniProt P07947)
inactive: alvocidib -0.065 | Tubastatin A 0.171 | [1] -0.003 | defactinib -0.228 | [2] -0.094 | encorafenib -0.009 | [3] -0.024 | alisertib 0.049 | [4] 0.087 | gefitinib -0.13

ZNF644 (UniProt Q9H582)
inactive: alvocidib 0.003 | Tubastatin A -0.038 | [1] -0.058 | defactinib 0.025 | [2] -0.02 | encorafenib 0.028 | [3] -0.011 | alisertib -0.018 | gefitinib -0.024

ZKSCAN8 (UniProt Q15776)
inactive: Tubastatin A -0.053 | [1] 0.059 | defactinib 0.037 | [2] 0.009 | encorafenib 0.2 | [3] -0.206 | alisertib -0.084 | [4] -0.001 | gefitinib 0

VASN (UniProt Q6EMK4)
inactive: Tubastatin A -0.161 | [1] -0.087 | [2] 0.096 | encorafenib 0.2 | [3] 0.02

UTRN isoform 2 (UniProt P46939)
inactive: alvocidib -0.084 | [1] -0.166 | encorafenib -0.012 | [3] -0.037

ZNF845 (UniProt Q96IR2)
inactive: alvocidib 0.011 | Tubastatin A -0.149 | [1] 0.314 | defactinib -0.001 | [2] 0.093 | alisertib -0.018 | [4] 0.035 | gefitinib 0.035

ZNF593 (UniProt O00488)
inactive: alvocidib -0.005 | Tubastatin A -0.07 | [1] -0.135 | defactinib 0.044 | [2] -0.011 | encorafenib -0.006 | [3] -0.088 | [4] 0.231

YBEY (UniProt P58557)
inactive: [1] -0.056 | defactinib 0.016 | [2] -0.066 | encorafenib -0.037 | [3] 0.071

WIPI1 (UniProt Q5MNZ9)
UniProt Q5MNZ9, sequence (Q5MNZ9 whole entry, looked up): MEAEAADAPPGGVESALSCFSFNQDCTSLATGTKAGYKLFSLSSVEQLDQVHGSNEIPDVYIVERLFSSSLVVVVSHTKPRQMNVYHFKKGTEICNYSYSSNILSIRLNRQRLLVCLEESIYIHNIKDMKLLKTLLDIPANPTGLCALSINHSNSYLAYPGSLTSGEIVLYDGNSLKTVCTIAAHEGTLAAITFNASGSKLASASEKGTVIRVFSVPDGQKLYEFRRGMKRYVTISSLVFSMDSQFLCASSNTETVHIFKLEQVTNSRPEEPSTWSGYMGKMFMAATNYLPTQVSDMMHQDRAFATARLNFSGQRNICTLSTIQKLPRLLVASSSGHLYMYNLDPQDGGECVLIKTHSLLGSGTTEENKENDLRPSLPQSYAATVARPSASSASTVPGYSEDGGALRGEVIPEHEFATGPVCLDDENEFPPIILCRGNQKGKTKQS
inactive: alvocidib -0.046 | Tubastatin A 0.013 | [1] 0.036 | [2] 0.099 | encorafenib -0.009 | [3] 0.029 | alisertib -0.189 | [4] 0.008 | gefitinib -0.017

WEE1 (UniProt P30291)
inactive: Tubastatin A -0.194 | defactinib 0.145 | [2] -0.072 | encorafenib -0.035 | [3] 0.11 | alisertib 0.018 | [4] 0.055 | gefitinib 0.129
active: [1] 0.498

URGCP (UniProt Q8TCY9)
inactive: Tubastatin A 0.168 | defactinib -0.19 | [2] -0.005 | alisertib 0.003 | gefitinib 0.006

ULK3 isoform 4 (UniProt Q6PHR2)
UniProt Q6PHR2, sequence (Q6PHR2 whole entry, looked up): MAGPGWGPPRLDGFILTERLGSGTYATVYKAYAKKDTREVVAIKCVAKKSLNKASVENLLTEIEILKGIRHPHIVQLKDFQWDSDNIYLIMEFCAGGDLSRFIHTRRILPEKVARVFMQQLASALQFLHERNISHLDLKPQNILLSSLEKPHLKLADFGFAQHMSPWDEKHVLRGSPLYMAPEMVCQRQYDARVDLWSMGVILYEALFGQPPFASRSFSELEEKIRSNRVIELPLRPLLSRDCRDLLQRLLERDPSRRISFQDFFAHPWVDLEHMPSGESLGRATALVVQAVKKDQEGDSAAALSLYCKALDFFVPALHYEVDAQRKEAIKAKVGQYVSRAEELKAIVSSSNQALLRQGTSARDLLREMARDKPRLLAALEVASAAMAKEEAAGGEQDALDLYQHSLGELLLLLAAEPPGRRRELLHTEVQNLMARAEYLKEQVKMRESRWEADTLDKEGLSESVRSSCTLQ
inactive: alvocidib -0.014 | [1] 0.004 | defactinib 0.039 | [2] 0.016 | encorafenib -0.089 | [3] -0.061 | [4] 0.089

UNC13A (UniProt Q9UPW8)
inactive: alvocidib -0.643 | [1] -0.11 | alisertib -0.067 | gefitinib -0.076

UNKL (UniProt E9PDK2)
inactive: defactinib -0.008 | [2] -0.042 | encorafenib 0.044 | [3] 0.106

ZFPM1 (UniProt Q8IX07)
UniProt Q8IX07, sequence (Q8IX07 whole entry, looked up): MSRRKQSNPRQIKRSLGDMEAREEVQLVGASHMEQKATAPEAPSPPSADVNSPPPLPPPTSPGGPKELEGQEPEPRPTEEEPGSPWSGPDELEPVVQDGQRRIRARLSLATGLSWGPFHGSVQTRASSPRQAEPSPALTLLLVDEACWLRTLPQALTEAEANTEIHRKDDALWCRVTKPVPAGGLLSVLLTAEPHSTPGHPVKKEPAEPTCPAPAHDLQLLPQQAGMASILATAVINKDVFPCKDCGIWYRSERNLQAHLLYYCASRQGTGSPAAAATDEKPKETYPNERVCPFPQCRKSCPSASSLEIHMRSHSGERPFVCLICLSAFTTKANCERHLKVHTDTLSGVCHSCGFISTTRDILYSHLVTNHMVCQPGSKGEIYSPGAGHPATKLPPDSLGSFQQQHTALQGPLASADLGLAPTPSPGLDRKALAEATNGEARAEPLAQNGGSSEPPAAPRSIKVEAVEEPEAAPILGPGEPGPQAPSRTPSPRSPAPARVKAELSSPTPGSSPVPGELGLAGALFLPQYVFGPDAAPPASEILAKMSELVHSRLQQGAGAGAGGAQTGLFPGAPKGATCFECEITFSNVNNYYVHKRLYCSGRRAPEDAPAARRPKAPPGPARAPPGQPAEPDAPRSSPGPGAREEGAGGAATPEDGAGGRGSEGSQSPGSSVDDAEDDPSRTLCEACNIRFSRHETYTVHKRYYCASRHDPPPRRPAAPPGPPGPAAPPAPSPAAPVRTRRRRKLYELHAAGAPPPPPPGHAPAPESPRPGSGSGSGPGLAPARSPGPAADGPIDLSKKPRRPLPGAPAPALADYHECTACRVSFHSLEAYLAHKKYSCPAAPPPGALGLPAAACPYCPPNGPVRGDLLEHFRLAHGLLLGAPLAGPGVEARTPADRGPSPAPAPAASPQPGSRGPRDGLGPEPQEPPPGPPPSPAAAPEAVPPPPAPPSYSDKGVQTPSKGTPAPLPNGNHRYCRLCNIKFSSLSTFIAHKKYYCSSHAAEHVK
inactive: alvocidib 0.014 | Tubastatin A 0.024 | [1] -0.022 | defactinib 0 | [2] 0.007 | encorafenib 0.072 | [3] -0.009 | alisertib -0.011 | [4] 0.018 | gefitinib -0.006

ZNF346 (UniProt Q9UL40)
inactive: alvocidib 0.05 | Tubastatin A 0.036 | [1] -0.009 | [2] -0.029 | encorafenib -0.006 | [3] 0.062 | alisertib -0.03 | [4] 0.019 | gefitinib 0.046

ZFYVE19 isoform 3 (UniProt Q96K21)
inactive: [4] -0.006

WSB1 (UniProt Q9Y6I7)
inactive: alvocidib 0.184 | Tubastatin A -0.014 | [2] 0.12

ZSCAN21 (UniProt Q9Y5A6)
UniProt Q9Y5A6, sequence (Q9Y5A6 whole entry, looked up): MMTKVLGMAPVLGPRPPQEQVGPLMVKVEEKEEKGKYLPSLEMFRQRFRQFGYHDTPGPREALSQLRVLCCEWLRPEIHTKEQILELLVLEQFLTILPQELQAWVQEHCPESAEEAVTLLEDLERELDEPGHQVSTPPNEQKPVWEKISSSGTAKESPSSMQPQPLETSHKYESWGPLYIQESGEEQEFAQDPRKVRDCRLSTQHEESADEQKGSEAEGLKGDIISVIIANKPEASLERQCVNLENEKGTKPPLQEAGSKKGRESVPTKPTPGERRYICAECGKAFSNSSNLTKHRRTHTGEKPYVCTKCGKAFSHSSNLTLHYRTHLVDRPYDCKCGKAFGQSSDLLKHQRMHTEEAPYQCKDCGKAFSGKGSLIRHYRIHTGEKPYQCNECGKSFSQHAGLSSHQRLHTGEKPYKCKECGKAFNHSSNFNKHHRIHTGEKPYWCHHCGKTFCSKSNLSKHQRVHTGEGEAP
inactive: alvocidib -0.11 | encorafenib 0.031 | [3] 0.103

ZNF281 (UniProt Q9Y2X9)
inactive: Tubastatin A -0.16 | [1] 0.025 | [2] 0.095

VAC14 (UniProt Q08AM6)
inactive: alvocidib 0 | Tubastatin A -0.036 | [1] 0.022 | defactinib 0.007 | [2] 0.005 | encorafenib 0.04 | [3] -0.051 | alisertib 0.008 | [4] 0.006 | gefitinib 0.003

WAC isoform 5 (UniProt Q9BTA9)
UniProt Q9BTA9, sequence (Q9BTA9 whole entry, looked up): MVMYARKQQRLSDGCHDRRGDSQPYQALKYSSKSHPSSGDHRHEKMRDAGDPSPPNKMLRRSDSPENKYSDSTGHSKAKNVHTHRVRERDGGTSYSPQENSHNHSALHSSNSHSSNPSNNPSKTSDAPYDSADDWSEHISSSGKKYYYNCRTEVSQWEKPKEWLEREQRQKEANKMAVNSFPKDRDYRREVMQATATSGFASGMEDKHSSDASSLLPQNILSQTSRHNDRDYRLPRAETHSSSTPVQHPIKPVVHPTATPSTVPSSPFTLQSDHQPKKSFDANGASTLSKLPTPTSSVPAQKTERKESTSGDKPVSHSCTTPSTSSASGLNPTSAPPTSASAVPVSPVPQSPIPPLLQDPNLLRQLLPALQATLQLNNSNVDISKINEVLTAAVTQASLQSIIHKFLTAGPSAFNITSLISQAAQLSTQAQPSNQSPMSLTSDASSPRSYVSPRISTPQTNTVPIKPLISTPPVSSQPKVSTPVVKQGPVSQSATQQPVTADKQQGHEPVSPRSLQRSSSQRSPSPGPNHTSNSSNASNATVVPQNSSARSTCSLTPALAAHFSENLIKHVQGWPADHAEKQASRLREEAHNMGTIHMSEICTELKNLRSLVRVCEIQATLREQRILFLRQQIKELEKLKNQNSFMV
inactive: Tubastatin A -0.119 | [1] -0.359 | [2] -0.117

VHL (UniProt P40337)
inactive: alvocidib -0.06 | Tubastatin A -0.117 | [1] -0.009 | defactinib -0.034 | [2] -0.047 | encorafenib 0.143 | [3] -0.047 | alisertib 0.05 | gefitinib -0.029

XPOT (UniProt F5GYW6)
inactive: [4] 0.121

ZBTB40 (UniProt Q9NUA8)
inactive: alvocidib 0.09 | Tubastatin A -0.089 | [1] 0.03 | defactinib -0.032 | [2] 0.048 | alisertib -0.187 | [4] -0.038 | gefitinib -0.246

WAS (UniProt P42768)
UniProt P42768, sequence (P42768 whole entry, looked up): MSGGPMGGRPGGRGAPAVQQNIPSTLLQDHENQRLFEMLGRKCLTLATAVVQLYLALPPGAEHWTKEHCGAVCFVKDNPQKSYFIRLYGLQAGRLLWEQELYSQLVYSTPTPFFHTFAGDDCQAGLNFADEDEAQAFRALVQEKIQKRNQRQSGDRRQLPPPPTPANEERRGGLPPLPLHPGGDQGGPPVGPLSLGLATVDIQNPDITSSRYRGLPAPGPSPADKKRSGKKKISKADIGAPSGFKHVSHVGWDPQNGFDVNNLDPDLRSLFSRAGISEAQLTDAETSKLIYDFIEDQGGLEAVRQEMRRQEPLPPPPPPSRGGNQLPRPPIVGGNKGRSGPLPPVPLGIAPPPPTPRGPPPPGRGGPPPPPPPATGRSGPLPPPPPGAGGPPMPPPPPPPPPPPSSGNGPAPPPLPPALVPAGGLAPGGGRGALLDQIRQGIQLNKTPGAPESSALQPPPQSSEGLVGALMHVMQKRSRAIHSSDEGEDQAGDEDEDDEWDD
inactive: alvocidib -0.028 | [1] 0.032 | [2] 0.365 | encorafenib 0.004 | [3] 0.08 | alisertib -0.041 | gefitinib 0.215

ZYG11A (UniProt Q6WRX3)
UniProt Q6WRX3, sequence (Q6WRX3 whole entry, looked up): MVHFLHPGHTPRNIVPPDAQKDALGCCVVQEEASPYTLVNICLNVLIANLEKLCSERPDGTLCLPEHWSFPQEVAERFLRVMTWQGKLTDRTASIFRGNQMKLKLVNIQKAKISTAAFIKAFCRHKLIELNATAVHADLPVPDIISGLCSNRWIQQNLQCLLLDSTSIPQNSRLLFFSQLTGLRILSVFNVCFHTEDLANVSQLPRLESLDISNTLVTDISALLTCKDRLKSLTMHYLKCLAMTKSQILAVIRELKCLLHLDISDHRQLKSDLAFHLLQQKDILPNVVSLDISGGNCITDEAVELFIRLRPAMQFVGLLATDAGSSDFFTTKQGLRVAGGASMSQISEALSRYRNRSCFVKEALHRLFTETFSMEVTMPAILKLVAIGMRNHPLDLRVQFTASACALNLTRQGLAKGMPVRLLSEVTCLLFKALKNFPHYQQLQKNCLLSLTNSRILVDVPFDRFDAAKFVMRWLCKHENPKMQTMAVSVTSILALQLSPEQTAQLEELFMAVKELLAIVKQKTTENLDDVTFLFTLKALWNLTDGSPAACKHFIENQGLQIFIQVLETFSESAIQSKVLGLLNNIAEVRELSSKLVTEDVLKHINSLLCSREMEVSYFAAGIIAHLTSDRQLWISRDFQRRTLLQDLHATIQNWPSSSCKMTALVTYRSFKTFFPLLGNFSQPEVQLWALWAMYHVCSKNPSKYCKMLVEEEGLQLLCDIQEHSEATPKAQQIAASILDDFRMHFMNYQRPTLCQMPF
inactive: alvocidib -0.18 | Tubastatin A 0.018 | [1] -0.013 | alisertib -0.08 | [4] 0.212 | gefitinib -0.029

USP16 (UniProt Q9Y5T5)
inactive: alvocidib 0.004 | Tubastatin A -0.118 | [1] -0.011 | defactinib 0.035 | [2] 0.008 | encorafenib 0.059 | [3] 0.081 | alisertib -0.011 | [4] -0.003 | gefitinib -0.013
